Data reported in PubChem BioAssay (NCATS).
Values joined by “and” are separate entries in the source; they are usually repeats but may differ in a detail not shown here. Identical values can stand only once. Inconclusive results are not listed. Where a structure was tested more than once in an assay, its records may differ in their call. Active and inactive are the calls of the source. Calls follow the shape of the dose curve; as a rule, active = well fitted inhibition curve with a large enough effect; inconclusive = small, poorly fitted or top-dose-only effect; inactive = flat fitted curve, though single readings scatter.

Assays:
CRL-7250 = normal cell line; assay: Cytotoxic Profiling of Annotated Libraries Using Quantitative High-Throughput Screening (AID 1296008); settings: Five cell lines viability, CellTiter-Glo ATP luminescence, 48-72 h; max response: stronger effect = lower value; as to max response: % is scaled to controls: 0 for no effect and ±100 for the full control effect
Outline: (§1)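 Cells exposed to compounds for 48 or 72 hr at 37 degrees Celsius. Viability read as ATP-coupled luminescence with CellTiter-Glo after 10 min at room temperature.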

HEK293 = assay: as above; settings: Five cell lines viability, CellTiter-Glo ATP luminescence, 48-72 h; max response: stronger effect = lower value
Outline: as §1

HaCat = assay: as above; settings: Five cell lines viability, CellTiter-Glo ATP luminescence, 48-72 h; max response: stronger effect = lower value
Outline: as §1

KB-3-1 = assay: as above; settings: Five cell lines viability, CellTiter-Glo ATP luminescence, 48-72 h; max response: stronger effect = lower value
Outline: as §1

MCC-13 = assay: qHTS assay to identify novel small-molecules to repurpose for Merkel cell carcinoma treatment (AID 1296009); settings: MCC and control cell lines, CellTiter-Glo viability, 72 h; series mostly up to 46 µM
Outline: (§2)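 Dose-response viability screen; 72 hr exposure at 37 degree celsius; CellTiter-Glo added, 10 min room temperature, luminescence read; RLUs scaled between no-cell and DMSO wells.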

MCC-26 = assay: as above; settings: MCC and control cell lines, CellTiter-Glo viability, 72 h; series mostly up to 46 µM
Outline: as §2

MKL-1 = assay: as above; settings: MCC and control cell lines, CellTiter-Glo viability, 72 h; series mostly up to 46 µM
Outline: as §2

MKL-2 = assay: as above; settings: MCC and control cell lines, CellTiter-Glo viability, 72 h; series mostly up to 46 µM
Outline: as §2

UISO = assay: as above; settings: MCC and control cell lines, CellTiter-Glo viability, 72 h; series mostly up to 46 µM
Outline: as §2

PC26 = assay: qHTS profiling for inhibitors of Plasmodium falciparum proliferation (AID 504749); settings: P. falciparum in erythrocytes, SYBR Green DNA, 72 h; series mostly up to 28.7 µM
Outline: (§3)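 Each compound contacts P. falciparum-infected red blood cells for 72 h at 37 C; lysis buffer (Tris, EDTA, saponin, Triton X, SYBR Green I) is added and fluorescence measured next morning; values normalized to controls.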

PC49 = assay: as above; settings: P. falciparum in erythrocytes, SYBR Green DNA, 72 h; series mostly up to 28.7 µM
Outline: as §3

SC27B = assay: as above; settings: P. falciparum in erythrocytes, SYBR Green DNA, 72 h; series mostly up to 28.7 µM
Outline: as §3

TAB109 = assay: as above; settings: P. falciparum in erythrocytes, SYBR Green DNA, 72 h; series mostly up to 28.7 µM
Outline: as §3

TAB113 = assay: as above; settings: P. falciparum in erythrocytes, SYBR Green DNA, 72 h; series mostly up to 28.7 µM
Outline: as §3

TAB165 = assay: as above; settings: P. falciparum in erythrocytes, SYBR Green DNA, 72 h; series mostly up to 28.7 µM
Outline: as §3

NIH3T3 = assay: Cytotoxic Profiling of Annotated Libraries Using Quantitative High-Throughput Screening (AID 1296008); settings: Five cell lines viability, CellTiter-Glo ATP luminescence, 48-72 h; max response: stronger effect = lower value; as to max response: % is scaled to controls: 0 for no effect and ±100 for the full control effect
Outline: as §1
Also: nearly all actives have a fitted effect of over 60% in size.
Potency is read from the fitted curve at half-maximal effect.

Cc1n[nH]c(C)c1Cc1sc2c(c1C(=O)N1C[C@H](O)CO1)c(=O)n(C)c(=O)n2CC(C)C
inactive: max response (CRL-7250) -7.94% | max response (HaCat) -3.78% and -14.4% | outcome (KB-3-1) | Potency (MCC-13) | Potency (MCC-26) | Potency (MKL-1) | Potency (MKL-2) | Potency (UISO)
active: Potency (HEK293) 0.184 µM

CCCc1nn(C)c2c(=O)[nH]c(-c3cc(S(=O)(=O)N4CCN(C)CC4)ccc3OCC)nc12
inactive: Potency (PC26) | Potency (PC49) | Potency (SC27B) | Potency (TAB109) | Potency (TAB113) | Potency (TAB165) | max response (CRL-7250) -31.4% and 2.3% | max response (KB-3-1) 4.32% | outcome (KB-3-1) | max response (NIH3T3) -19.3% and 3.51% | Potency (MCC-13) | Potency (MCC-26) | Potency (MKL-1) | Potency (MKL-2) | Potency (UISO)
active: Potency (HEK293) 18.7 µM

CC[C@H](Nc1ncnc2nc[nH]c12)c1nc2cccc(F)c2c(=O)n1-c1ccccc1
active: Potency (HEK293) 23.5 µM | Potency (HaCat) 13.2 µM
inactive: max response (CRL-7250) -4.35% | outcome (KB-3-1) | max response (NIH3T3) -27.5% | Potency (MCC-13) | Potency (MCC-26) | Potency (MKL-1) | Potency (UISO)

Cc1c(CN2CCN(C(=O)C(C)C)CC2)sc2c(N3CCOCC3)nc(-c3cnc(N)nc3)nc12
active: Potency (CRL-7250) 118 nM | Potency (HEK293) 0.187 µM | Potency (HaCat) 1.05 µM | Potency (KB-3-1) 0.148 µM | Potency (NIH3T3) 469 nM | Potency (MCC-26) 0.662 µM

NNCCc1ccccc1
inactive: Potency (PC26) | Potency (PC49) | Potency (SC27B) | Potency (TAB109) | Potency (TAB113) | outcome (CRL-7250) | max response (HEK293) -15.3% | max response (HaCat) -0.0842% and -11.1% | max response (KB-3-1) -10.1% and -6.14% | max response (NIH3T3) 1.01% | Potency (MCC-13) | Potency (MCC-26) | Potency (MKL-1) | Potency (MKL-2) | Potency (UISO)

Cn1cnc([N+](=O)[O-])c1Sc1ncnc2nc[nH]c12
10.8 µM (active) and inactive: Potency (MKL-1)
active: Potency (TAB165) 11.2 µM | Potency (CRL-7250) 3.4 µM and 10.6 µM | Potency (HEK293) 10.5 µM | Potency (HaCat) 2.7 µM and 15 µM and 11.8 µM | Potency (KB-3-1) 2.96 µM | Potency (NIH3T3) 3.82 µM and 7.5 µM and 5.9 µM | Potency (MCC-13) 4.28 µM and 6.68 µM | Potency (MKL-2) 12.1 µM
inactive: Potency (PC49) | Potency (SC27B) | Potency (TAB109) | Potency (TAB113) | Potency (MCC-26)
